# Laboratory results published in PubChem BioAssay AID1159580 (chemical genetic matrix, 2015).
# Among all 5,500 compounds or so, about 2,000 (36%) were called active. About 18% were inconclusive and are not listed. This is one part of the list. A number with no mark means an inactive call. Rule as the data show it: active = normalized growth mostly below about 0.91 (no sharp cut-off); inconclusive = no clear call, values can overlap the other calls; inactive = mostly above about 0.92.
# Experiment: chemical genetic growth profiling, strain panel (AID 1159580);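 also: tested at 20 µM; growth read once vehicle control cultures reached saturation at 30 °C; 1 = growth at the plate median or of vehicle wells; lower values mean less growth of the strain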
# Conditions: S. cerevisiae deletion strains, growth OD
smiles,measurement,setting,value
COc1ccc(C(=O)c2ccccc2)c(O)c1,normalized growth,"locus YJR075W, strain HOC1, active compounds read low",0.848 (active)
same,normalized growth,"locus YKL009W, strain mrt4, active compounds read low",0.835 (active)
same,normalized growth,"locus YKL068W, active compounds read low",0.91 (active)
same,normalized growth,"locus YKL085W, strain MDH1 (second series), active compounds read low",0.895 (active)
same,normalized growth,"locus YKL085W, strain MDH1, active compounds read low",0.895 (active)
same,normalized growth,"locus YKL160W, strain elf1, active compounds read low",0.764 (active)
same,normalized growth,"locus YKL190W, strain CNB1, active compounds read low",0.913 (active)
same,normalized growth,"locus YKR001C, strain vps1, active compounds read low",0.553 (active)
same,normalized growth,"locus YKR026C, strain gcn3, active compounds read low",0.804 (active)
same,normalized growth,"locus YKR091W, strain srl3, active compounds read low",0.874 (active)
same,normalized growth,"locus YLL001W, strain dnm1, active compounds read low",0.734 (active)
same,normalized growth,"locus YLL026W, active compounds read low",0.841 (active)
same,normalized growth,"locus YLL041C, strain sdh2, active compounds read low",0.861 (active)
same,normalized growth,"locus YLR027C, strain aat2, active compounds read low",0.807 (active)
same,normalized growth,"locus YLR039C, strain RIC1, active compounds read low",0.441 (active)
same,normalized growth,"locus YLR058C, strain SHM2, active compounds read low",0.945
same,normalized growth,"locus YLR102C, strain apc9, active compounds read low",0.906 (active)
same,normalized growth,"locus YLR113W, strain HOG1, active compounds read low",0.836 (active)
same,normalized growth,"locus YLR221C, strain rsa3, active compounds read low",0.74 (active)
same,normalized growth,"locus YLR258W, strain gsy2, active compounds read low",0.815 (active)
same,normalized growth,"locus YLR262C, strain YPT6 (second series), active compounds read low",0.408 (active)
same,normalized growth,"locus YLR262C, strain YPT6, active compounds read low",0.526 (active)
same,normalized growth,"locus YLR268W, strain sec22, active compounds read low",0.917
same,normalized growth,"locus YLR320W, strain mms22, active compounds read low",0.542 (active)
same,normalized growth,"locus YLR330W, strain CHS5, active compounds read low",0.916 (active)
same,normalized growth,"locus YLR342W, strain FKS1 (second series), active compounds read low",0.763 (active)
same,normalized growth,"locus YLR342W, strain FKS1, active compounds read low",0.815 (active)
same,normalized growth,"locus YLR357W, strain rsc2, active compounds read low",0.857
same,normalized growth,"locus YLR370C, strain arc18, active compounds read low",0.77 (active)
same,normalized growth,"locus YLR371W, strain rom2, active compounds read low",0.918
same,normalized growth,"locus YLR384C, strain iki3, active compounds read low",0.843 (active)
same,normalized growth,"locus YLR418C, strain cdc73, active compounds read low",0.625 (active)
same,normalized growth,"locus YML016C, strain PPZ1, active compounds read low",0.932
same,normalized growth,"locus YML032C, strain rad52, active compounds read low",0.871 (active)
same,normalized growth,"locus YML120C, strain ndi1, active compounds read low",0.762 (active)
same,normalized growth,"locus YML124C, strain tub3, active compounds read low",0.899 (active)
same,normalized growth,"locus YMR058W, strain fet3, active compounds read low",0.732 (active)
same,normalized growth,"locus YMR078C, strain ctf18, active compounds read low",0.876 (active)
same,normalized growth,"locus YMR125W, strain sto1, active compounds read low",0.825 (active)
same,normalized growth,"locus YMR129W, active compounds read low",0.856 (active)
same,normalized growth,"locus YMR205C, strain PFK2, active compounds read low",0.567 (active)
same,normalized growth,"locus YMR223W, strain ubp8, active compounds read low",0.774 (active)
same,normalized growth,"locus YMR231W, strain pep5, active compounds read low",0.877 (active)
same,normalized growth,"locus YMR263W, strain SAP30, active compounds read low",0.878 (active)
same,normalized growth,"locus YMR307W, strain GAS1, active compounds read low",0.62
same,normalized growth,"locus YNL067W, strain RPL9B, active compounds read low",0.889
